From PubChem
PNC inhibitor = perinucleolar compartment assembly inhibition | PC3M PTB-GFP, PNC prevalence imaging, 16 h; active compounds read low | activity change (PNC), negative = inhibition, % at 10 µM | 140,000 compounds, 3.1% hits;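 active means readout at or below -70, meaning at least 70% loss of cells showing the perinucleolar compartment, a nuclear body marking cancer cells; inconclusive means readout between -30 and a set limit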;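 further: plate controls were DMSO wells for no effect and camptothecin positive control wells for full effect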
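Read-out is percentage of cells bearing a perinucleolar compartment, from automated 20x imaging of fixed, Hoechst-stained PC3M PTB-GFP cells. Cells were seeded 4 h, then exposed 16 h to compound (23 nl of library stock) in duplicate plates.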
Luc counter = counter-screen: inhibitors of Kinase-Glo firefly luciferase; Q27757; 200,000 compounds, 0.28% hits; Kinase-Glo luciferase, ATP luminescence, 8 min; AID 1379; Potency, µM (titrated, usually from 38.3 µM), for inactives: at the top dose activity change, negative = inhibition, actives largely listed as inhibitors; active means well fitted inhibition curve with a large enough effect; inconclusive means small, poorly fitted or top-dose-only effect; further: potency means the concentration at half of the fitted maximal effect; nearly all actives have a fitted effect of over 60% in size
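Recombinant Kinase-Glo luciferase, 10 uM ATP (linear range), luciferin; imidazole pH 7.2 / KCl / MgCl2 / Tween / BSA buffer; 8 min RT; luminescence.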
HPGD block = HPGD (human) dehydrogenase inhibition | P15428 | 150,000 compounds, 4.3% hits | AID 894 | purified HPGD, NADH fluorescence kinetic, PGE2 substrate | Potency, µM, without a hit: at the highest dose activity change, negative = inhibition, hits mostly inhibitors; further: potency means the concentration at half of the fitted maximal effect
Target sequence (P15428 whole entry, looked up): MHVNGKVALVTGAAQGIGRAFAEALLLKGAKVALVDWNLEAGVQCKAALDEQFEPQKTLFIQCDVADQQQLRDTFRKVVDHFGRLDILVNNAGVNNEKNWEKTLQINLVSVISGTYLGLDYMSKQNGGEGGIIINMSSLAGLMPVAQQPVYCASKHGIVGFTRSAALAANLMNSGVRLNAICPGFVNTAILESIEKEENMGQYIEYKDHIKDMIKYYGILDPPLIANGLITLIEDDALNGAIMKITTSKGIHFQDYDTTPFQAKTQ
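NADH formation kinetics: reaction with 30 uM PGE2 and 1 mM NAD+ (final), 20 nM enzyme, Tris-HCl pH 8 with Tween 20, after 15 min compound preincubation at room temperature. Fluorescence change, last versus first of five reads.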
Lamin A splicing = LMNA splicing modulation. HeLa LMNA splicing GFP/RFP minigene ratio, 48 h. 200,000 compounds, 0.01% hits. Potency, µM (top dose mostly 46.1 µM), without a hit: top-dose ratio change, negative = inhibition, actives largely listed as inhibitors; active means well fitted inhibition curve with a large enough effect in the signal ratio, with a control signal flat, not every such curve was filed as active; inconclusive means small, poorly fitted or top-dose-only effect, or effect the other way, or a change in a side signal; the % refers to the signal ratio; further: potency means the concentration at half of the fitted maximal effect
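S3 HeLa cells stably expressing lamin A-EGFP splicing minigene plus DsRed2, 600 cells/well, 48 h compound exposure at 37C. Laser-scanning cytometry; analysed as GFP (500-530 nm)/RFP (575-640 nm) total intensity ratio; 0.5% DMSO vehicle.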
IMPase cell inh = IMPase inhibition in cells; P97697; CHO-M1 cells, IP1 accumulation, HTRF TR-FRET ratio; inhibition (IP1 accumulation), % at 46.1 µM; 120,000 tested, under 10 active; active means well fitted curve in the direction sought with a large enough effect in the signal ratio, not every such curve was filed as active; inconclusive means small, poorly fitted or top-dose-only effect, or a change in a side signal; inactive means no such curve, though single readings can be large or run the other way; the % refers to the signal ratio;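 further: cells stimulated with carbachol in lithium chloride buffer; plate controls were DMSO basal wells for no effect and reference inhibitor wells for full effect; higher means more IMPase inhibition seen as more IP1 and lower FRET ratio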
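Carbachol-driven Gq signalling in CHO-M1 cells (2000/well) generates IP1. Compounds that block IMPase raise IP1 and so reduce the FRET signal from Eu-anti-IP1 and d2-IP1 after a 10 min room-temperature lysis.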
ALDH1A1 block = blocks purified human ALDH1A1 activity; P00352; Purified ALDH1A1, NADH fluorescence, propionaldehyde substrate; Potency, µM (series often up to 75.3 µM), inactives show top-dose activity, negative = inhibition, most hits filed as inhibitors; 220,000 compounds, 7.3% hits;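 further: potency means the concentration at half of the fitted maximal effect; plate controls were no enzyme wells and a reference inhibitor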
Target sequence (P00352 whole entry, looked up): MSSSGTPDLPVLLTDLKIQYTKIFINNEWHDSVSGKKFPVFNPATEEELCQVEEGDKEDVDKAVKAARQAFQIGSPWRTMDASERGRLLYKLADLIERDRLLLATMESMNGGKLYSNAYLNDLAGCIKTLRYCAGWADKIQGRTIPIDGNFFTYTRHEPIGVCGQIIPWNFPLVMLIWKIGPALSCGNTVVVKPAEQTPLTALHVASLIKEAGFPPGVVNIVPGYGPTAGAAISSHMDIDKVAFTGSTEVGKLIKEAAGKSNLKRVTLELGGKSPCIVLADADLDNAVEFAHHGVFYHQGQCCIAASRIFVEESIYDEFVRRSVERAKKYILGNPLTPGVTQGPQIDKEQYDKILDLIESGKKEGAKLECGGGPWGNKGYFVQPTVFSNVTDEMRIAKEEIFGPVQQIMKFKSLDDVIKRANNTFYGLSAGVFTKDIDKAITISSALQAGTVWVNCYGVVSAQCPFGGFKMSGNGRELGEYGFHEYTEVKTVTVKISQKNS
* marks the source's active call; other numbers are inactive results; ? = inconclusive; · = not tested or not shown; [ ] = remark or other dose. Rows were chosen to be rich in hits. Some 10% of all compounds tested hit in one or more screens of this group. Unless noted, the call rests on the fitted dose curve; in most records, active means well fitted inhibition curve with a large enough effect (not every such curve was filed as active); inconclusive means small, poorly fitted or top-dose-only effect, or another doubt; inactive means no such curve, though single readings can be large or run the other way. Unless noted, on the % scale 0 is the no-effect control and ±100 the full control effect.

SMILES	PNC inhibitor	Luc counter	HPGD block	Lamin A splicing	IMPase cell inh	ALDH1A1 block
CC(=O)N1CCN(C(=O)COc2ccc(Br)cc2)CC1	-81*	-3%	-3%	9%	-4	?
CCn1c(SCC(=O)Nc2cccc(C)c2)nc2c(c1=O)SC(C)C2 (stereo not given)	8	6%	-22%	-15%	4	20µM*
Cc1ccccc1CN1C(=O)C(O)(CC(=O)c2cccc(Br)c2)c2ccccc21 (stereo not given)	·	·	·	·	5	·
Cc1nc2cc(C(=O)O)ccc2n1C1CCCCC1	-100*	2%	-7%	-11%	-10	11%
OC[C@@H]1O[C@@H](N2CCN([C@@H]3O[C@@H](CO)[C@@H](O)[C@H](O)[C@H]3O)CC2)[C@@H](O)[C@H](O)[C@H]1O	·	-1%[7.66 µM]	-4%	·	·	-4%[13.5 µM]
CCn1cc(C(=O)NCC2CCCO2)c(=O)c2cc(S(=O)(=O)N3CCCCCC3)ccc21 (stereo not given)	-8	-1%	-12%	11%	8	4.5µM*
Cc1ccc(-c2ccc(NC(=O)C3C4C=CC(C4)C3C(=O)O)cc2)o1 (stereo not given)	10	1%	20µM*	2%	4	?
CCOc1ccc(C2c3c(oc4ccc(C)cc4c3=O)C(=O)N2c2nc(C)c(C)s2)cc1OC (stereo not given)	·	·	·	·	-2	·
CCC(=O)Nc1nc(C)c(C(=O)N2CCCCC2)s1	12	-1%	8.9µM*	-2%	3	?
C=Cc1ccc(C=C)cc1	·	·	-4%	·	·	14µM*
CC(C)C(=O)Nc1ccc([N+](=O)[O-])cc1Br	18	0%	-3%	7%	·	-1%
Cn1nc(C(=O)Nc2nc3ccccc3[nH]2)c2ccccc2c1=O	?	-1%	-15%	-19%	5	-4%
O=C(c1ccc2ccccc2n1)N1CCN(c2ccccc2O)CC1	-96*	-1%	-23%	?	-3	?
Clc1cc2c(c(CSc3nc4ccccc4n4cccc34)c1)OCOC2	·	·	·	11%[46 µM]	·	0%
COC(=O)c1ccc(N(C(=O)CNC(=O)c2ccco2)C(C(=O)NC2CCCC2)c2ccco2)cc1 (stereo not given)	-14	4%	-1%	-3%	17	1%
N#C/C(=C/c1ccc(Sc2nc3ccccc3[nH]2)o1)c1cccc(Br)c1	-19	2%	?	?	10	?
CC(C)Nc1oc(-c2ccccc2)nc1-c1cccc2ccccc12	·	-1%	-9%	·	·	1%
CCOC(=O)Cn1c(=NC(=O)C2COc3ccccc3O2)sc2cc(S(N)(=O)=O)ccc21 (stereo not given)	-134*	-1%	-18%	-2%	·	?
Cc1ccc(N(C(=O)c2cccc(C)c2)S(=O)(=O)c2ccc(Cl)cc2)cc1	·	·	·	·	4	·
COc1ccc(Cn2nnnc2C(c2ccc(N(C)C)cc2)N2CCC(C)CC2)cc1 (stereo not given)	18	-3%	-15%	6%	7	25µM*
COc1ccc(N(CC(=O)Nc2ccccc2C(=O)NCc2ccco2)S(C)(=O)=O)cc1	7	-3%	-11%	6%	0	11µM*
COc1cc(NS(=O)(=O)c2ccc(C)cc2)c2ncccc2c1	-100*	3%	?	?	1	0%
O=C(CCl)Nc1ccccc1Sc1ccc(Cl)cc1	25	-1%	-11%	?	6	4µM*
CCCc1cc(=O)[nH]c(SCc2ccccc2)n1	-19	2%	16µM*	3%	8	?
O=C(CCl)Nc1cccn2ncnc12	46	-9%	-5%	-10%	-4	3.2µM*
SMILES	PNC inhibitor	Luc counter	HPGD block	Lamin A splicing	IMPase cell inh	ALDH1A1 block
Cc1ccccc1CS(=O)(=O)Cc1ccc(C(=O)NCc2ccc(F)cc2)o1	·	·	·	-4%[46 µM]	·	·
O=C1C=C(Nc2ccccc2)C(=O)c2ccccc21	·	-28%	·	?	·	?
Cn1c2ccccc2c2ncn(CCN3CCOCC3)c(=O)c21	-87*	·	·	5%	8	?
Cc1ccsc1/C=C1\SC(N2CC(C)OC(C)C2)=NC1=O (stereo not given)	18	-1%	-16%	-18%	·	18µM*
CCN1C(=O)/C(=C\c2ccc(-c3ccc([N+](=O)[O-])cc3OC)o2)SC1=Nc1cccc(C(=O)O)c1	·	-9%	·	?	·	0.63µM*
CC(C)=CC(=O)Nc1nnc(C)s1	-108*	-1%	4%	0%	-1	-1%
COc1cccc(/C=C/C(=O)c2ccc(NC3=NCCCS3)cc2)c1	·	-7%	·	·	·	?
COc1ccccc1CN1CCC2(CCNCC2)CC1	·	-2%	-12%	·	·	8%
CCCCCCCC/C=C\CCCCCCCCOC[C@H](COP(=O)([O-])OCC[N+](C)(C)C)OC(C)=O	·	1%	-9%	·	·	7%
O=c1oc(Nc2ccccc2F)nc2ccccc12	-10	·	·	4%	-6	20µM*
Cc1ccc(-n2c3c(c(=O)[nH]c2=O)C(NC(=O)C(C)(C)C)(C(F)(F)F)C(=O)N3)cc1 (stereo not given)	·	·	·	·	-10	·
O=C(/C=C/c1c(Cl)cccc1Cl)n1cccn1	-95*	0%	-17%	-10%	12	-7%
O=C(COc1ccccc1)Nc1ccc(S(=O)(=O)N2CCCC2)cc1	-25	-1%	-7%	4%	0	-6%
CCN(CC)S(=O)(=O)c1ccc(C(=O)NCc2n[nH]c(=S)n2Cc2ccccc2)cc1	-23	-5%	-10%	7%	4	2.5µM*
CC(=O)c1ccc(-n2c(-c3cc(-c4ccco4)[nH]n3)n[nH]c2=S)cc1	30	-2%	5.6µM*	3%	6	-9%
CCCCC(=O)O[C@]1(C(=O)CO)[C@H](C)C[C@H]2[C@@H]3CCC4=CC(=O)C=C[C@]4(C)[C@@]3(F)[C@@H](O)C[C@@]21C	·	2%[39.9 µM]	1%	·	·	0%
CCC1CCC(c2nnc(-c3ccc([N+](=O)[O-])cc3)o2)CC1 (stereo not given)	?	2%	-4%	-6%	3	11µM*
Cc1ccccc1Nc1nc(N)nc(COC(=O)c2cccc(S(=O)(=O)NCc3ccccc3)c2)n1	66	-1%	28µM*	-9%	·	11%
COC(=O)CCC(C)C1CCC2C3CC[C@H]4CC(O)CC[C@@]4(C)C3CC(O)[C@]12C (stereo not given in full)	·	0%	-12%	?	·	-2%
O=C(c1ccccc1)N1CCN(c2ccc([N+](=O)[O-])c(NCC3CCCO3)c2)CC1 (stereo not given)	·	3%	·	?	·	13µM*
Cc1ccc(NC(=O)c2ccc(Nc3c([N+](=O)[O-])cc([N+](=O)[O-])cc3[N+](=O)[O-])cc2)cc1	-16	-1%	-7%	?	·	0.56µM*
OCCn1c(CSc2nnc(-c3ccco3)n2-c2ccccc2)nc2ccc(Cl)cc21	-8	1%	?	3%	11	13µM*
COc1ccccc1NC(=O)c1c(C)cc(C)nc1SCC(=O)Nc1cccc(C)c1	·	·	·	7%[46 µM]	·	·
O=C(NC1CCCC1)C1CCC(CNS(=O)(=O)c2cccs2)CC1 (stereo not given)	4	-2%	22µM*	-8%	·	22µM*
COC(=O)[C@@]1(Cc2ccc(F)cc2)[C@H]2c3cc(C(=O)N(C)C)n(Cc4cccc5ccccc45)c3C[C@H]2CN1C(=O)c1ccccc1	·	-3%	-12%	·	·	-3%
